High-throughput results: PubChem, several laboratories
In the library only some 6.6% were active in any assay of this set; here they are far more common.
Gli-Sufu block: Gli-Sufu pathway antagonism; 340,000 compounds, 0.74% hits; inhibition, % at 5 µM; Sufu-KO-LIGHT fibroblasts, Gli luciferase reporter luminescence;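 active = inhibition above about 55%, limit read from the data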
MPTP inh: blocks calcium-induced mitochondrial swelling | 360,000 compounds, 1.4% hits | isolated mouse mitochondria, Ca2+ swelling absorbance, 30 min | AID 602449 | inhibition, % at 10 µM;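 active = inhibition of 50% or more, scaled per plate between neutral and stimulator controls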
Mdm2-MdmX inh: inhibitors of human Mdm2/MdmX interaction; O15151+Q00987; SaOS-2 split-luciferase Mdm2/MdmX complementation, luminescence; inhibition, % at 8 µM; 330,000 compounds, 3% hits;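 active = inhibition of at least 50% at 8 µM in the primary screen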
Beta cell apopt: beta cell apoptosis inhibition. protection from apoptosis, % (no concentration beside the values). INS-1E cytokine-induced death, ATP luminescence, 48 h; percent of positive-control rescue, neutral wells zero. 300,000 compounds, 0.8% hits. AID 435005;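 active = Every replicate reaches about 75%, or at least half do and their mean reaches it too, limit read from the data; inconclusive = At least half of replicates reach the limit but their mean does not; inactive = Under half of replicates reach the limit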;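 note: higher means more ATP so stronger rescue from cytokine killing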
CSC inhib: cancer stem cell inhibition | cancer stem cell-like cells viability, luminescence | inhibition, % at 7.5 µM | 300,000 compounds, 1.1% hits | AID 2717; in the data active = inhibition above about 75%; inconclusive = no clear call, values can overlap the other calls; tested in HMLE shEcad cells
NR3A LBD binder: NR3A (human) ligand-binding domain modulation; 340,000 compounds, 2.5% hits; NR3A LBD differential scanning fluorimetry, Tm shift; 0% = protein alone, 100% = glycine-bound protein; AID 1259313; Tm shift relative to glycine control, % at 25 µM;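 active = melting temperature shift of at least 10% of the positive control shift, at one fixed dose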
Mdm2-MdmX conf: confirmation of human Mdm2/MdmX interaction inhibitors; shares compounds with Mdm2-MdmX inh; AID 489028; Mdm2-MdmX binding, luminescent assay; 10,000 compounds, 55% hits; inhibition, % at 8 µM; in the data active = inhibition above about 40%
FLuc counter: inhibits full-length luciferase, flagging false Mdm2/MdmX hits; SaOS-2 full-length luciferase counterscreen, luminescence; inhibition, % at 8 µM; AID 504607; 6,200 compounds, 77% hits; shares compounds with Mdm2-MdmX inh;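 active = mean inhibition at 8 µM reaching about 37%, which flags the compound as non-specific, limit read from the data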;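 note: p53-null SaOS-2 cells with luciferase driven by a doxycycline-inducible promoter; compound on cells about two nights before reading with doxycycline added after day one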
Numbers stand for hits; – = inactive; ? = inconclusive; · = not tested or not shown.

SMILES	Gli-Sufu block	MPTP inh	Mdm2-MdmX inh	Beta cell apopt	CSC inhib	NR3A LBD binder	Mdm2-MdmX conf	FLuc counter
COc1ccccc1CNC(=O)CCC(=O)N1CC(C)Sc2ccccc21 (stereo not given)	–	–	–	·	·	–	·	·
S=C(Nc1ccccc1Cl)Nc1ccc(Cl)cc1Cl	–	–	–	–	–	–	·	·
Cc1ccc(C2CC(C(F)F)n3ncc(C(=O)Nc4c(C)nn(Cc5c(F)cccc5Cl)c4C)c3N2)cc1 (stereo not given)	–	–	70	–	–	–	–	·
COc1cc(CC(=O)OCC(=O)c2ccc3c(c2)OCCO3)cc(OC)c1OC	–	–	66	–	–	–	54	101
S=C(Nc1ccc(Cl)cc1)NC1CC2CCCC(C1)N2C1CC1 (stereo not given)	–	–	–	–	–	–	·	·
CCCCN1C(=O)C(O)(CC(=O)c2c(C)n[nH]c2C)c2cc(Br)ccc21 (stereo not given)	–	–	–	–	–	–	·	·
Cc1cccc(N/C(N)=N/c2nc(CSc3ccc(Cl)cc3)cc(=O)[nH]2)c1	–	·	68.0	–	–	–	–	·
NS(=O)(=O)c1ccc(NC(=O)c2ccc(-c3ccccc3)cc2)cc1	–	–	·	·	·	–	·	·
Cn1c(=O)n(C)c2cc(NC(=O)c3cc4ccccc4o3)ccc21	–	–	51	–	–	–	–	·
Cc1cc(C)n(-c2nc(NCCN(C)C)c3c4c(sc3n2)CCCC4)n1	–	–	100	112	–	–	89	–
N#C/C(=C(/O)COC(=O)CCC1CCCCC1)c1nc2ccccc2[nH]1	–	–	66.3	–	·	–	–	·
CCOC(=O)Cn1nc(-c2ccc(F)cc2)oc1=O	–	–	–	–	–	–	·	·
Cc1ccc2c(c1)N(CC(=O)NC1CCCC(C)C1C)C(=O)c1cccnc1O2 (stereo not given)	–	–	–	–	–	–	·	·
CC(C)(CNC(=O)c1cccc(S(=O)(=O)Nc2ccc(Br)cc2)c1)N1CCOCC1	–	–	–	–	–	–	·	·
CC[C@@]1(c2ccccc2OC)ON(c2ccccc2C(F)(F)F)C1=O	–	–	88.9	–	–	–	80.3	51.4
O=C(Oc1ccc(/C=N/Nc2ccccc2)cc1)c1ccccc1	–	–	–	–	–	–	·	·
Cc1cccc2c3nc4ccccc4nc3n(CCCN3C(=O)c4ccccc4C3=O)c12	–	–	·	·	·	–	·	·
O=C1C2=C(NC(=S)NC2c2ccc(Cl)cc2)NC(c2ccc(Cl)cc2)N1c1ccc(Cl)cc1 (stereo not given)	–	–	–	–	101.1	21.9	·	·
Cc1ccc(C)c(NC(=O)C(Sc2nc3ccccc3c(=O)n2CC(C)C)c2ccccc2)c1 (stereo not given)	·	–	84	–	–	–	63	83
CS(=O)(=O)c1ccc2nc(NC(=O)CCS(=O)(=O)c3ccccc3)sc2c1	–	–	78	–	–	–	73	84
CCOC(=O)Cn1nc(C)n(-c2ccc(C(C)(C)C)cc2)c1=O	–	–	–	·	–	–	·	·
CCc1ccc(NC(=O)NCC2CCN(Cc3cccc(Cl)c3)CC2)cc1	–	–	–	–	–	–	·	·
Cc1ccc(-n2c(O)c(C=NCc3ccccn3)c3ccccc3c2=O)cc1C	–	–	51	–	–	–	–	·
Cc1ccc(-c2noc(CCC(=O)NCC3CCCO3)n2)cc1 (stereo not given)	·	–	–	–	–	–	·	·
CS(=O)(=O)N1CCN(c2ccc(NC(=O)c3ccc(-c4ccc(Cl)cc4)o3)cc2)CC1	–	–	–	–	–	–	–	·
SMILES	Gli-Sufu block	MPTP inh	Mdm2-MdmX inh	Beta cell apopt	CSC inhib	NR3A LBD binder	Mdm2-MdmX conf	FLuc counter
CCOC(=O)/C=C1/N(C)c2ccccc2C1(C)C	–	–	–	–	–	–	·	·
CCN(CC)CCN(C(=O)c1ccc2ccccc2c1)c1nc2ccc(F)cc2s1	–	–	–	–	–	–	·	·
CC(C)(C)c1ccc(C(=O)NC(=S)Nc2nc3c(s2)CCCC3)cc1	–	–	61	–	80	–	51	102
CC1(C)CC(=O)C=C(c2cccc(OC(=O)c3ccc(-c4ccccc4)cc3)c2)C1=O	·	–	·	·	·	·	·	·
CC(=O)c1c(C)[nH]c(C(=O)N2CCN(c3cc(Cl)ccc3C)CC2)c1C	–	–	72.8	–	–	–	75.2	–
O=C(CCc1nc2ccccc2c(=O)[nH]1)NNC(=O)COc1cccc(F)c1	–	–	–	–	–	–	·	·
CC(C)CC(=O)O/N=C1\C(=O)N(Cc2ccc(Cl)cc2)c2ccc([N+](=O)[O-])cc21	·	·	60	–	·	·	–	·
CC(C)c1nc(SCC(=O)Nc2ccc(N3CCOCC3)cc2)c2ccccc2n1	–	–	53	–	·	–	–	·
Nc1ccc(Cc2nc3cc4ccccc4cc3[nH]2)cc1	–	·	69	–	–	–	–	70
Cc1c(C2(O)CCCCC2)[nH]c2ccc(C(F)(F)F)cc12	–	–	66	–	81	–	–	62
Cc1cc(C(=O)NCCN2CCN(c3cccc(Cl)c3)CC2)n(-c2ccccc2)n1	–	–	53	·	–	–	59	62
CCOC(=O)/C(C#N)=C\c1ccc(O)c(OC)c1	–	–	–	–	–	–	·	·
O=C(/C=C/NNC(=O)c1ccccc1O)c1ccccc1	–	–	57	–	–	–	–	·
CCC1C(C#N)=C(N)OC2=C1C(=O)CC(C)(C)C2 (stereo not given)	–	–	–	–	–	–	·	·
Cc1ccc2c(c1)=N/C(=N\c1[nH]c(O)c3ccccc13)N=2	·	–	·	·	·	·	·	·
COc1cc2oc3ccc(C#Cc4ccc(N)cc4)cc3c(=O)c2cc1OC	–	–	·	·	–	–	·	·
O=C(Nc1ccc(Cl)c(-c2nc3ccccc3[nH]2)c1)c1ccc2c(c1)OCO2	·	–	–	–	–	–	·	·
Cc1ccc(NC(=O)COC(=O)c2nn(-c3ccc(Cl)cc3)cc2O)cc1	–	–	–	–	–	–	·	·
Cc1c(C(=O)OCc2ccccc2)[nH]c2c1C(=O)CC(c1ccco1)C2 (stereo not given)	–	–	67	–	–	–	63	81
COc1cc(NS(=O)(=O)c2ccc3c(c2)oc(=O)n3C)cc(OC)c1OC	–	–	57	–	–	–	–	·
CC(C)(C)c1ccc(O)c(/C=N\O)c1	–	–	–	–	–	–	·	·
COc1ccc(C(Nc2cc(C)ccn2)c2ccc3ccc(C)nc3c2O)cc1 (stereo not given)	–	–	–	–	–	–	·	·
Cc1cc(=O)[nH]c(SCC(=O)Nc2ccc(Cl)cn2)n1	–	–	–	–	–	–	·	·
CC(C)n1nc(C(=O)Nc2nc3ccc(S(C)(=O)=O)cc3s2)c2ccccc2c1=O	–	–	91	–	–	–	57	82
CC(=O)c1ccc(Nc2nc(=O)c3cccnc3s2)cc1	–	–	–	–	–	–	·	·
COc1cccc(C(=O)Nc2ccc(N3CCN(C(=O)c4cccs4)CC3)cc2)c1	–	–	61	–	–	–	57	60
